Compounds with a hit are over-represented: about 0.49% of the library has one in this group of screens.
EPAC1 agonist – qHTS for Agonist of cAMP-regulated guanine nucleotide exchange factor 3 (EPAC1): primary screen; EPAC1 agonist qHTS, biochemical assay; response scale: 100% = response to 6.5 mM cAMP; Rap guanine nucleotide exchange factor 3 (Homo sapiens), O95398; Potency, µM (series often up to 154 µM), inactives show at the highest dose activation, actives largely listed as activators; 360,000 compounds, 0.073% hits; note: nearly all actives have a fitted effect of over 60% in size
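EPAC1 100 nM, Rap1B–BODIPY-GDP 250 nM, unlabeled GDP 50 uM; compound titration; 5 min RT; kinetic read ex480/em540 at 5-min intervals ×30 min; data normalized to 6.5 mM cAMP agonist control.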
EPAC2 antag – qHTS for Antagonist of cAMP-regulated guanine nucleotide exchange factor 2 (EPAC2): primary screen. Rap guanine nucleotide exchange factor 4 (Homo sapiens), Q8WZA2. EPAC2 GEF exchange of Rap1B-BODIPY-GDP, fluorescence. Potency, µM (top dose mostly 114 µM), inactives show top-dose activity, negative = inhibition, most hits filed as inhibitors. 360,000 compounds, 0.18% hits; note: % is set by controls: 0 for no effect and ±100 for the full control effect; nearly all actives have a fitted effect of over 45% in size
EPAC2 ag – qHTS for Agonist of cAMP-regulated guanine nucleotide exchange factor 4 (EPAC2): primary screen. Rap guanine nucleotide exchange factor 4 (Homo sapiens), Q8WZA2. EPAC2 activation, biochemical qHTS; response scale: 100% = 6.5 mM cAMP response. Potency, µM (titrated, usually from 154 µM), for the others: at the highest dose activation, hits mostly activators. 360,000 compounds, 0.079% hits. AID 720711, 2013; note: nearly all actives have a fitted effect of over 50% in size
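Readout is BODIPY fluorescence (480 nm excitation, 540 nm emission), which falls as labeled GDP is exchanged off Rap1B. EPAC2 at 100 nM acted on 250 nM RAP1B-BODIPY-GDP with 50 uM GDP present.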
EPAC1 antag – qHTS for Antagonist of cAMP-regulated guanine nucleotide exchange factor 3 (EPAC1): primary screen | EPAC1 GEF assay, Rap1b-BODIPY-GDP exchange fluorescence | 360,000 compounds, 0.14% hits | Potency, µM (series often up to 115 µM), without a hit: top-dose activity change, negative = inhibition, hits mostly inhibitors | Rap guanine nucleotide exchange factor 3 (Homo sapiens), O95398;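 note: plate controls were vehicle for no effect and positive control for full effect; nearly all actives have a fitted effect of over 50% in size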
USP1 inh – Inhibitors of USP1/UAF1: Primary Screen. AID 743255, 2014. Potency, µM (top dose mostly 57.1 µM), for inactives: at the highest dose activity change, negative = inhibition, hits mostly inhibitors. recombinant USP1/UAF1, Ub-Rhodamine cleavage fluorescence. 390,000 compounds, 0.23% hits. Ubiquitin carboxyl-terminal hydrolase 1 (Homo sapiens), O94782; note: % is set by controls: 0 for no effect and ±100 for the full control effect; nearly all actives have a fitted effect of over 60% in size
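USP1/UAF1 complex at 1 nM was preincubated with compound for 15 min at room temperature, then Ub-Rho substrate (150nM final) was added. Fluorescence (480/540 nm) was read kinetically, 6 reads every 60 seconds.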
* marks the source's active call; other numbers are inactive results; i = inactive; ? = inconclusive; . = no result given. Calls come from the whole dose curve; as a rule, active = well fitted curve in the direction sought with a large enough effect; inconclusive = small, poorly fitted or top-dose-only effect, or another doubt; inactive = no such curve, though single readings can be large; an effect the other way counts as inactive or inconclusive. Potency is the fitted concentration of half-maximal effect.

SMILES	EPAC1 agonist	EPAC2 antag	EPAC2 ag	EPAC1 antag	USP1 inh
CCCn1c2ccccc2c2cnn(CC(=O)NCc3ccc(OC)cc3)c(=O)c21	.	.	.	.	-6%
O=C1OC(c2ccc3ccccc3c2O)(c2ccc3ccccc3c2O)c2ccccc21	-10%	10%	6%	56µM*	?
COC(=O)c1cn(C(=O)c2ccccc2Cl)c2ccccc12	7%	28µM*	14%	13%	-8%
c1coc(-c2nnc(-c3ccco3)nn2)c1	-5%	17%	9%	?	25µM*
CCC(C)n1c(=N)c(C#N)cc2c(=O)n3ccccc3nc21 (stereo not given)	-7%	87%	56µM*	7%	-16%
CCCS(=O)(=O)Nc1cc2c(cc1NCc1ccccc1)n(C)c(=O)n2C	.	.	.	.	-12%
Cc1ccc2cccc(Oc3ncnc4scc(-c5ccc(Cl)cc5)c34)c2n1	23%	-2%	1%	-1%	14µM*
O=C(Cn1c(=O)nc(-c2ccccc2F)c2cc(Cl)ccc21)Nc1ccccc1C(F)(F)F	.	.	.	.	-6%
CCCCCNC(=O)C(c1cc2ccccc2o1)n1c(=O)c(-c2ccco2)nc2ccccc21 (stereo not given)	-27%	?	-18%	56µM*	.
O=C1c2ccccc2-c2onc3ccc(N4CCCC4)c1c23	-152%	125%	-124%	146%	14µM*
O=c1c(CO)cc(CO)cc(CO)c1O	7%	5%	8%	3%	-1%
CC(=O)c1ccc(N2C(=O)C3C(C2=O)C(C(=O)c2ccc(Cl)cc2)N2CCCC32)cc1 (stereo not given)	?	240%	100µM*	-17%	18µM*
Cc1ccc(S(=O)(=O)C(C#N)c2nc3ccccc3nc2N2CCN(C)CC2)cc1 (stereo not given)	-3%	2%	2%	10%	-1%
O=c1c(/C=C(\O)c2ccccc2)nc2ccccc2n1-c1ccccc1	100µM*	104%	100µM*	396%	?
COc1ccc2c3c(cccc13)C(=O)CC2	100µM*	125%	112µM*	222%	?
Cc1ccc(Nc2c(-c3ccccn3)nc3cccc(C)n23)cc1	-9%	32µM*	-1%	-1%	-22%
O=C1/C(=C\c2cccs2)Sc2ccc3ccccc3c21	10%	-7%	1%	7%	32µM*
COC(=O)CN1C(=O)S/C(=C/c2ccc(N3CCCCC3)o2)C1=O	9%	144%	13%	12%	28µM*
Cc1cccc(C)c1OCC(=O)Nc1ccccc1N1CCCCC1	-2%	10µM*	7%	1%	-18%
CCCS(=O)(=O)c1c(S(=O)(=O)CCC)c2cc(C(C)(C)C)ccn2c1C(=O)c1ccccc1	.	.	.	.	-18%
CC1=C(C(=O)OC(C)C)C2(O)C(=O)c3ccccc3C2(O)N1 (stereo not given)	4%	-5%	2%	-6%	-9%
O=C1C=C(O)c2c(O)cc(O)c(O)c2C1=O	-22%	7%	-2%	?	-23%
CCc1ccccc1NC(=O)N(C)CCc1c(C)nn(C)c1C	.	.	.	.	-21%
O=C1NC(=S)S/C1=C\c1cccc([N+](=O)[O-])c1	-5%	50µM*	3%	?	?
CCOC(=O)c1c(NC(=O)C(C)Sc2cn(CCNC(=O)c3ccc(OC)c(OC)c3)c3ccccc23)sc2c1CCC2 (stereo not given)	.	.	.	.	-18%
SMILES	EPAC1 agonist	EPAC2 antag	EPAC2 ag	EPAC1 antag	USP1 inh
Oc1c(C(c2ccccc2Cl)N2CCCC2)sc2nc(-c3ccco3)nn12 (stereo not given)	.	.	.	.	8%
O=c1c(O)c(-c2cccs2)oc2ccc(Cl)cc12	-2%	188%	4%	3%	25µM*
COc1ccccc1N1CCN(C(=O)c2ccc(S(=O)(=O)N3CCCC3)cc2)CC1	-5%	7%	7.9µM*	1%	-15%
CCOC(=O)C1=C(C)OC2(O)c3ccccc3C(=O)C12O (stereo not given)	1%	-27%	?	?	13µM*
O=[N+]([O-])c1cc(-c2ccccc2)cc([N+](=O)[O-])c1O	1%	56µM*	0%	?	?
COc1ccc(C(=O)CSc2nc3cc(C(=O)NC4CCCC4)ccc3c(=O)n2CC2CCCO2)cc1 (stereo not given)	.	.	.	.	-16%
CCN(CC)c1ccc2cc(C(=O)c3cccs3)c(=O)oc2c1	56µM*	i	79µM*	322%	.
Cc1ccc2c(c1)C(c1ccc(F)cc1)N(C(=O)c1ccc(OC(C)C)cc1)CC(=O)N2 (stereo not given)	.	.	.	.	-16%
CCCSc1nc2c([nH]c3ccccc32)c(=O)n1C	.	.	.	.	-21%
O=C(Nc1nc2ccccc2s1)c1cccc(S(=O)(=O)N2CCc3ccccc32)c1	14%	-5%	3%	-16%	-19%
CN1CCS/C1=C/C=C1\SC(=S)N(CC(=O)O)C1=O	?	?	15%	-22%	25µM*
CCOC(=O)c1cc2c(=O)n3ccccc3nc2n(CCOC)c1=NC(=O)c1cc2ccccc2o1	.	.	.	.	-23%
COc1ccccc1NS(=O)(=O)c1cccc(-n2c(O)c(C=Nc3ccccc3C(=O)O)c3ccccc3c2=O)c1	5%	?	2%	56µM*	?
CCCCN1C(=O)/C(=C/C=C2/CC(C)(C)CN2C)SC1=S	?	56%	18%	51%	22µM*
COc1cccc(NS(=O)(=O)c2ccc3c(c2)C2C=CCC2C(c2ccc(C(=O)O)cc2)N3)c1 (stereo not given)	-7%	3%	-4%	50µM*	?
CCc1nnc(SCc2nc(-c3ccccc3)oc2C)c2cc3sccc3n12	.	.	.	.	-14%
Cc1cc(C)c(NC(=O)COC(=O)c2cccc3c2C(=O)c2ccccc2C3=O)c(C)c1	5%	12%	1%	-3%	-19%
CC(=O)[C@@H]1[C@@H]2C(=O)N(Cc3ccccc3)C(=O)[C@@H]2C2c3ccccc3C=CN21 (stereo not given in full)	5%	-1%	2%	3%	18µM*
COc1ccc(C)cc1NC(=O)c1ccccc1NS(=O)(=O)c1ccc(Cl)s1	-8%	32µM*	2%	-14%	-30%
COc1cc2c(cc1OC)C1(C)N(CC2)C(C(C)=O)=NN1c1ccc(Cl)cc1 (stereo not given)	15%	25µM*	18%	-21%	-14%
O=C(/C=C/c1cccc(O)c1)c1cccnc1	8%	4%	8%	3%	7%
CCc1ccc(N=C2NC(=O)/C(=C/c3cc(Br)c(OCC(=O)O)c(OC)c3)S2)cc1	?	-6%	-5%	?	-18%
CCc1cccc(CC)c1N1C(=O)C2=C(SCCCS2)C1=O	100µM*	-7%	112µM*	-2%	?
CCOC(=O)c1ccc(N2C(=O)c3n[nH]c(-c4ccco4)c3C2c2cccc(O)c2)cc1 (stereo not given)	.	.	.	.	-22%
O=[N+]([O-])c1ccc(C=Nc2cccc3ccccc23)s1	5%	1%	8%	-19%	14µM*
